Experimental data reported in PubChem BioAssay (Tox21).
Active and inactive are the calls of the source. Unless noted, calls follow the shape of the dose curve; as a rule, active = well fitted curve in the direction sought with a large enough effect in the repeat runs; inconclusive = weak or mixed curves; inactive = no such curve, though single readings can be large; an effect the other way counts as inactive or inconclusive.

Assays:
[1] = qHTS assay to identify small molecule antagonists of the thyroid receptor (TR) signaling pathway - cell viability counter screen (AID 743064); also: nearly all actives have a fitted effect of over 50% in size; also: potency is read from the fitted curve at half-maximal effect
How it was run: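 In rat pituitary GH3.TRE-Luc reporter cells co-exposed to compound and 1 nM T3 for 23.5 h, cytotoxicity was assessed with CellTiter-Fluor in the same wells, read by fluorescence.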

[2] = tested on: thyroid hormone receptor (rat, GH3 cells); assay: qHTS assay to identify small molecule agonists of the thyroid receptor (TR) signaling pathway (AID 743066; calls by dose curve)
[3] = qHTS assay to identify small molecule antagonists of the estrogen receptor alpha (ER-alpha) signaling pathway - cell viability counter screen (AID 743074; calls by dose curve;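 also: HEK293 cells carrying ER-alpha-UAS-bla reporter stimulated with 17beta-estradiol; nearly all actives have a fitted effect of over 45% in size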)
[4] = target: Aromatase (Homo sapiens) (UniProt P11511); assay: qHTS assay to identify aromatase inhibitors (AID 743083); also: series mostly up to about 70 µM; nearly all actives have a fitted effect of over 55% in size
[5] = qHTS assay to identify small molecule antagonists of the thyroid receptor (TR) signaling pathway (AID 743065); also: series mostly up to about 70 µM; nearly all actives have a fitted effect of over 55% in size
How it was run: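 GH3.TRE-Luc rat pituitary cells (two TREs driving luciferase) were dosed with compound, then stimulated with 1 nM T3 (final) for 23.5 h at 37 C. ONE-Glo luminescence was the read-out, with CellTiter-Fluor fluorescence as the cytotoxicity counter-screen.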

[6] = target: Estrogen receptor (Homo sapiens) (UniProt P03372); assay: qHTS assay to identify small molecule antagonists of the estrogen receptor alpha (ER-alpha) signaling pathway (AID 743069; active = well fitted curve in the direction sought with a large enough effect in the signal ratio in the repeat runs, not every such curve was filed as active; inconclusive = weak or mixed curves, or effect the other way; inactive = no such curve, though single readings can be large or run the other way; the % refers to the signal ratio)
How it was run: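 HEK293 ER-alpha-UAS-bla GripTite cells, held overnight in 2% charcoal-stripped FBS, 5,000 cells/well, preincubated 4 h, then compound plus 17beta-estradiol for 18 h at 37C. Beta-lactamase read by LiveBLAzer B/G FRET substrate, 2 h at room temperature.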

[7] = target: Estrogen receptor (Homo sapiens) (UniProt P03372); assay: qHTS assay to identify small molecule agonists of the estrogen receptor alpha (ER-alpha) signaling pathway (AID 743075; calls by dose curve; also: potency is read from the fitted curve at half-maximal effect)
[8] = target: Estrogen receptor (Homo sapiens) (UniProt P03372); assay: qHTS assay to identify small molecule agonists of the estrogen receptor alpha (ER-alpha) signaling pathway using the BG1 cell line (AID 743079); also: nearly all actives have a fitted effect of over 20% in size; also: potency is read from the fitted curve at half-maximal effect
[9] = qHTS assay to identify small molecule antagonists of the estrogen receptor alpha (ER-alpha) signaling pathway using the BG1 cell line (AID 743080; calls by dose curve;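 also: BG1 cells stimulated with 17beta-estradiol alongside compound; series mostly up to about 70 µM; nearly all actives have a fitted effect of over 25% in size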)
How it was run: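 Readout is ONE-Glo luminescence, taken 30 min at room temperature after reagent addition, preceded by a CellTiter-Fluor viability read; BG1-Luc-4E2 cells had received compound and 17beta-estradiol for 21.5 h at 37 C.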

[10] = qHTS assay to identify small molecule antagonists of the estrogen receptor alpha (ER-alpha) signaling pathway using the BG1 cell line - cell viability counter screen (AID 743081);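 also: compound given together with 17beta-estradiol as the ER stimulus; series mostly up to about 70 µM; nearly all actives have a fitted effect of over 45% in size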

Measured: Potency

Aromatase (Homo sapiens), sequence (P11511 whole entry, looked up): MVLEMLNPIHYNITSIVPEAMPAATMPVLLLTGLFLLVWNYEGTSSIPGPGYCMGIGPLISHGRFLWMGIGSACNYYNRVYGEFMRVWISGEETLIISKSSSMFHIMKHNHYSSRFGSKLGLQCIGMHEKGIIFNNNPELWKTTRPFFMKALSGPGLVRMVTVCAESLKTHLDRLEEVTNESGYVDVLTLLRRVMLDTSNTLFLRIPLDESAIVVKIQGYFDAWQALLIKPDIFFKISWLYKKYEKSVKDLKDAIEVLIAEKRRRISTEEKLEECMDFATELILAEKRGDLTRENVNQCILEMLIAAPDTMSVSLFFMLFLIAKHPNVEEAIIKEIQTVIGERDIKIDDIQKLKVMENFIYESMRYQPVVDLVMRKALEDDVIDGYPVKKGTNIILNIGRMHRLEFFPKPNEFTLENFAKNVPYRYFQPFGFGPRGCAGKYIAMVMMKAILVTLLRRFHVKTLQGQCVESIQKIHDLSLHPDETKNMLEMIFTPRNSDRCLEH
Estrogen receptor (Homo sapiens), sequence (P03372 whole entry, looked up): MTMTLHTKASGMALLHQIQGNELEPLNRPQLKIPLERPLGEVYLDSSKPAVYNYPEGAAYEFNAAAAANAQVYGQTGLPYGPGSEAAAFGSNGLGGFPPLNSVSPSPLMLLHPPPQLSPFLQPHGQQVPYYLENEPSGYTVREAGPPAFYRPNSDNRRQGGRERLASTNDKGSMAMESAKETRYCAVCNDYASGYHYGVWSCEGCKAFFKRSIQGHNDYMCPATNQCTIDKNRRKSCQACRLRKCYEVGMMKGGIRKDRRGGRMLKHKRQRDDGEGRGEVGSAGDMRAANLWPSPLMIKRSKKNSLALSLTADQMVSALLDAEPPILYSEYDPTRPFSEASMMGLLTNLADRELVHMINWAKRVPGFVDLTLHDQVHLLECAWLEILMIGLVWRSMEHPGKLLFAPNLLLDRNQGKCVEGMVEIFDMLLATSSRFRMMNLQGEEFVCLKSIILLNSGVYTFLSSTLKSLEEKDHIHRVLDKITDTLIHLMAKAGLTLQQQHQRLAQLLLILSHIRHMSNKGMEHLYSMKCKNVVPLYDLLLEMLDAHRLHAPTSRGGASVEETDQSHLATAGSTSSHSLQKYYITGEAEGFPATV

CN(C)C/C=C(/c1ccc(Br)cc1)c1cccnc1
active: [1] 10.6 µM
inactive: [2] | [3] | [4]

CC(C)(C)c1cc(CCC(=O)OCC(COC(=O)CCc2cc(C(C)(C)C)c(O)c(C(C)(C)C)c2)(COC(=O)CCc2cc(C(C)(C)C)c(O)c(C(C)(C)C)c2)COC(=O)CCc2cc(C(C)(C)C)c(O)c(C(C)(C)C)c2)cc(C(C)(C)C)c1O
active: [7] 0.0074 µM [inconclusive] | [8] 4.11 µM
not listed: [1]
inactive: all other assays above

CC(=O)/C(C)=C/C1C(C)=CCCC1(C)C (stereo unspecified)
not listed: [2] | [5]
inactive: all other assays above
